PAX8 reporter = lowers PAX8-driven luciferase in RMG-I cells; inhibition, % at 12.6 µM; actives 1.2% (n = 360,000); RMG-I TPO-luciferase reporter, SteadyGlo, 24 h;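 active = mean replicate inhibition at least 60% with every replicate also reaching 60%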;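 also: luciferase light reporting Pax8 driven TPO promoter activity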
TROY signal inh = inhibitors of TROY-dependent NF-kB signaling; Q293 LMP1-TROYcd NF-kB luciferase reporter, 4 h; inhibition, % at 10 µM; actives 0.98% (n = 360,000); AID 1347056;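 active = compounds whose plate-normalised and pattern-corrected inhibition of the luciferase reporter signal at the single screening dose is 50% or more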
TWEAK-Fn14 inh = TWEAK-Fn14 signaling inhibition; actives 2% (n = 360,000); TWEAK-stimulated Fn14 reporter cells, luciferase luminescence, 8 h; inhibition, % at 10 µM; in the data active = inhibition above about 50%
LGR2 antag = inhibitors of bursicon-induced Drosophila LGR2 receptor cAMP signaling; actives 0.35% (n = 380,000); HEK293 LGR2, CRE-luciferase, bursicon-stimulated, 4 h; inhibition, % at 9.99 µM;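 active = drop in luminescence signal, shown as inhibition above about 50% in the replicate tests, limit read from the data, passing the limit was not always enough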;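 also: agonist challenge used bursicon conditioned medium at about half maximal strength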
EWS-Fli block = inhibitors of EWS/Fli oncoprotein transcriptional activity; AID 651661; actives 0.67% (n = 350,000); inhibition, % at 12.6 µM; A673 NR0B1-luciferase reporter, viability-normalised;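 active = mean inhibition of at least 50% after viability correction, with every replicate also passing that limit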;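 also: firefly luciferase signal divided by Alamar Blue viability fluorescence both relative to DMSO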
LMP1 NFkB inh = inhibitors of Epstein-Barr LMP1-induced NF-kappaB reporter. LMP1-induced NF-kappaB luciferase reporter cells, luminescence. actives 0.69% (n = 350,000). inhibition, % at 12.5 µM; in the data active = inhibition above about 41%
Hits are given with their value; n = inactive; u = inconclusive; x = not tested or not shown. Only some compounds are listed: those with a hit (about 3.2% of all), similar ones and a draw of the others.

SMILES | PAX8 reporter | TROY signal inh | TWEAK-Fn14 inh | LGR2 antag | EWS-Fli block | LMP1 NFkB inh
Cc1cc(C)c(C#N)c(SCc2ccccc2)n1 | x | n | n | x | x | n
COc1cc(-c2coc3c(C(=O)NCc4ccc(OC)c(OC)c4)cccc23)ccc1O | n | 67 | 95 | n | n | x
C[C@H](CO)N1C[C@H](C)[C@H](CN(C)S(=O)(=O)c2cccs2)OCCCC[C@H](C)Oc2ccc(NS(=O)(=O)c3ccc(Cl)cc3)cc2C1=O | u | x | x | n | n | x
COc1cc(SC)ccc1C(=O)Nc1ccc(Br)cn1 | n | 84 | 97 | x | 73 | 51
CCOc1ccc(C(=O)Nc2cc(C)on2)cc1 | x | n | n | x | x | n
O=C(NCCC1=CCCCC1)C1CCN(C(=O)Nc2ccccc2)CC1 | x | n | 110 | x | x | n
CCc1nc2ccccc2c(C(=O)OCC(=O)Nc2ccc(S(=O)(=O)N3CCOCC3)cc2)c1C | x | n | n | x | x | n
C[C@H](CO)N1C[C@H](C)[C@@H](CN(C)Cc2ccc(C(F)(F)F)cc2)Oc2ccc(NS(=O)(=O)c3ccccc3)cc2CC1=O | 76 | x | x | n | x | x
COc1ccc2c3c([nH]c2c1)[C@H](CO)N(C(=O)Nc1ccc(F)cc1)CC31CN(C(=O)Nc2ccccc2)C1 | n | x | x | n | n | x
O=C1CCC(C(=O)N2CCC(O)CC2)CN1CCc1ccc(Cl)cc1 (configuration not stated) | x | n | n | n | n | n
O=C(c1cc(COc2cccc3cnccc23)on1)N1CCC(c2ccccc2Cl)C1 (configuration not stated) | n | 54.0 | n | n | n | n
CO[C@@H]1CN(C)C(=O)c2ccc(NC(=O)CC(F)(F)F)cc2OC[C@H](C)N(C(C)=O)C[C@H]1C | x | x | x | n | n | x
O=[N+]([O-])c1cc(C(F)(F)F)cc([N+](=O)[O-])c1NCCNC(=S)Nc1cccc(F)c1 | n | 68.5 | n | n | n | n
CO[C@H]1CN(C)C(=O)c2cc(NC(=O)NC3CCCCC3)ccc2OC[C@@H](C)N(CCc2ccccc2)C[C@H]1C | x | x | x | n | n | x
CO[C@H]1CN(C)C(=O)c2ccc(NC(C)=O)cc2OC[C@@H](C)N(CCC(F)(F)F)C[C@@H]1C | x | x | x | n | n | x
Cc1ccc(S(=O)(=O)NC(CC(C)C)C(=O)NCC(c2ccco2)N2CCCCC2)cc1 (configuration not stated) | x | 88 | 104 | x | x | 49
CCN(c1ccc(OC)cc1)c1ncnc2nc[nH]c12 | n | n | 59 | n | n | n
COc1ccccc1N1CCN(CCCNC(=O)C2CCCN(c3ncnc4c3nc3n4CCCCC3)C2)CC1 (configuration not stated) | n | n | n | n | n | 66
C[C@@H]1CN([C@@H](C)CO)C(=O)c2cc(NC(=O)Nc3ccc(F)cc3)ccc2O[C@@H]1CN(C)Cc1ccc(C(F)(F)F)cc1 | 69.9 | x | x | n | n | x
C#CCOCCOCCOCCNc1nc(N2CCN(C(=O)CCCCCCCCCCNC(=O)[C@H](CCCCN)n3cc(C[C@@H](C)CC)nn3)CC2)nc(N2CCN(C(=O)CCCCCCCCCCNC(=O)[C@H](CCCCN)n3cc(C[C@@H](C)CC)nn3)CC2)n1 | x | 65.1 | 51.2 | x | x | n
O=C(/C=C/c1cnc2ccccc2n1)NC12CC3CC(CC(C3)C1)C2 | x | 70.5 | 72.7 | n | x | n
O=C(c1cc(-c2cccc(Cl)c2)on1)N1CCOCC1 | n | n | n | n | n | n
CCOC(=O)c1[nH]c2ccccc2c1NC(=O)c1ccc(Br)o1 | x | n | 66 | n | n | n
CCN1C(=O)[C@H]2[C@@H](c3ccc(SC4CCCCC4)c(OC)c3)N3CCCC[C@@]3(C(=O)OC)[C@H]2C1=O | n | n | n | x | n | n
CNC[C@@H]1OCCCC[C@H](C)Oc2ccc(N(C)C)cc2C(=O)N([C@@H](C)CO)C[C@@H]1C | n | x | x | n | n | x
CCOc1c(Br)cc(CNc2ccc3c(c2)OCCO3)cc1OC | x | 59 | 85 | x | x | n
C[C@H](CO)N1C[C@H](C)[C@@H](CN(C)C(=O)CCC(F)(F)F)OCCCC[C@H](C)Oc2ccc(NC(=O)CCCN(C)C)cc2C1=O | n | x | x | n | n | x
CCC(Oc1ccccc1OC)C(=O)Nc1ccc2c(c1)OCCO2 (configuration not stated) | n | n | 59.4 | n | n | n
Cc1cccc(C(=O)Nc2ccn(C)n2)c1 | n | n | n | n | n | n

Source: PubChem
